Rows were chosen to be rich in hits. Some 4.1% of all compounds tested hit in one or more screens of this group.
Mtb FBA inh: inhibitors of M. tuberculosis fructose-bisphosphate aldolase | inhibition, % at 1 µM | P9WQA3 | hit rate 2.3% among 360,000 | purified M. tuberculosis FBA, fluorescence read-out; in the data active = inhibition above about 27%
BH1578 lux ind: inducers of Vibrio cholerae quorum light production without autoinducers; hit rate 0.16% among 350,000; activation, % at 18.7 µM; V. cholerae BH1578 lux reporter, luminescence, 6 h; in the data active = activation mostly above about 9.7%, no sharp cut-off
UGM FP inh: blocks M. tuberculosis UGM enzyme; hit rate 0.06% among 320,000; purified UGM, fluorescence polarization probe displacement; P9WIQ1; inhibition, % at 10 µM; in the data active = inhibition above about 10%, passing the limit was not always enough
Target sequence (P9WIQ1 whole entry, looked up): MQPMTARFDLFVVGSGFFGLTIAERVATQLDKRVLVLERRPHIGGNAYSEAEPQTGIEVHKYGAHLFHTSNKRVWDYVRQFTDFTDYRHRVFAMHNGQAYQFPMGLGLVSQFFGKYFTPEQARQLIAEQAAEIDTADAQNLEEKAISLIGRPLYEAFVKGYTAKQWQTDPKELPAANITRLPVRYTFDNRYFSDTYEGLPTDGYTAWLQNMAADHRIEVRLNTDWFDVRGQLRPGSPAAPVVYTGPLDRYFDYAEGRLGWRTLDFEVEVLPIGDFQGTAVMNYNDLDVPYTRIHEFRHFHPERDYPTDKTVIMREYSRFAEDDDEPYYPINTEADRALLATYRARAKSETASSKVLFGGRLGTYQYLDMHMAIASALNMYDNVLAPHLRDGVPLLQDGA
Rv3671c protease: inhibits the M. tuberculosis serine protease Rv3671c; inhibition, % at 5.96 µM; hit rate 0.048% among 320,000; in the data active = inhibition above about 38%;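 also: extracellular domain of Rv3671c used as enzyme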
RecA intein inh: blocks M. tuberculosis RecA intein splicing; AID 2221; cell-free RecA intein splicing, fluorescence; hit rate 0.75% among 290,000; P9WHJ3; inhibition, % (concentration not given with the values); in the data active = inhibition above about 30%
GDH-TPI inh: inhibits GDH-TPI coupling enzymes, artifact for Mtb FBA screen. GDH-TPI coupled enzyme counterscreen, NADH absorbance. inhibition, % at 4.8 µM. hit rate 1.2% among 360,000. AID 588335; in the data active = inhibition above about 30%
GFP chromo cs: counter-screen: blocks GFP chromophore formation. shares compounds with RecA intein inh. cell-free GFP chromophore formation, fluorescence. EC50, µM. hit rate 83% among 2,100. AID 434968; call rule not given here
Each line names hits and unclear results; the compound was inactive in the other large screens (follow-up assays come after a bar, where shown).

Cc1ccc(S(=O)(=O)Nc2c(O)ccc3ccccc23)cc1	RecA intein inh 76 | GFP chromo cs 3.1
CN(c1ccc(Cl)cc1)c1cc(=O)n(C)c2ccccc12	none
CCn1cc(CN2CCCC(CNC(=O)COc3ccccc3OC)C2)c(C)n1 (configuration not stated)	none
CC(C)=CCC1=C(OCC(=O)O)C(=O)c2ccccc2C1=O	RecA intein inh 63 | GFP chromo cs 12
COc1ccc(CN(C(=O)CNC(=O)c2ccco2)C(C(=O)NCC2CCCO2)c2ccccc2)cc1 (configuration not stated)	none
O=S(=O)(c1ccccc1)c1ncc(C(F)(F)F)cc1Cl	RecA intein inh 63 (no result: UGM FP inh, Rv3671c protease) | GFP chromo cs 25
Cc1cc(C(c2ccc(O)cc2)c2cc(C)c(O)cc2C)c(C)cc1O	RecA intein inh 33 | GFP chromo cs inactive
Cc1cccc(NC(=O)COC(=O)CCc2ccc(S(=O)(=O)N3CCOCC3)cc2)c1C	none
N#Cc1c(Cl)c(Cl)c2nnc(-c3ccc(Br)cc3)n2c1Cl	RecA intein inh 49 (no result: Mtb FBA inh, BH1578 lux ind, GDH-TPI inh) | GFP chromo cs 5.1
O=C(c1cccnc1)c1ncc(C(F)(F)F)cc1Cl	none
CCCc1nn(C)c2c1C(c1ccncc1)C(C#N)=C(N)O2 (configuration not stated)	RecA intein inh 64.3 | GFP chromo cs 29.5
c1ccc(OCCNc2ccn3nc(-c4ccc(OCCN5CCOCC5)cc4)cc3n2)cc1	none (no result: UGM FP inh, Rv3671c protease, RecA intein inh)
O=C(N/N=C/c1cc(Cl)cc([N+](=O)[O-])c1O)c1ccccc1NS(=O)(=O)c1cccs1	RecA intein inh 33 | GFP chromo cs inactive
Nc1ccc2nc(CCCCc3nc4ccccc4[nH]3)[nH]c2c1	RecA intein inh 35.8 (no result: Rv3671c protease) | GFP chromo cs inactive
CCCCCCCCCCOC(=O)Cn1c(COc2ccc(OC)cc2)[n+](C)c2ccccc21	RecA intein inh 42.4 | GFP chromo cs 11.5
CCc1[nH]nc2c1C1(CCOC1C)C(C#N)=C(N)O2 (configuration not stated)	none
COc1ccc(C(=O)N/N=C/c2ccc(OC)c(COc3ccc(F)cc3)c2)cc1	none
CC(C)c1ccc(NC(=O)C2(C)Cc3c(-c4ccc5c(c4)OCO5)ccnc3O2)cc1 (configuration not stated)	none (no result: UGM FP inh, Rv3671c protease, RecA intein inh)
Cc1ccc(NC(=O)C(CC(C)C)NC(N)=O)cc1 (configuration not stated)	RecA intein inh 33 | GFP chromo cs inactive
Cc1c(/C=N/NC(=O)c2ccccc2O)c2ccccn2c1C(=O)c1ccc(F)cc1	none (no result: UGM FP inh)
CCCn1c(=N)c(S(=O)(=O)c2ccccc2)cc2c(=O)n3ccccc3nc21	none
CCc1ccccc1N1C(=O)C(Cl)=C(N2CCOCC2)C1=O	RecA intein inh 67 | GFP chromo cs 9.9
CCOC(=O)c1c(CC(C)C)csc1NC(=O)CCl	RecA intein inh 51.7 | GFP chromo cs inactive
COc1cc2ccnc(C=O)c2cc1OC	none (no result: UGM FP inh, Rv3671c protease, RecA intein inh)
O=C(C1=NN[C@@H]2C(=O)N(Cc3ccccc3)C(=O)[C@H]12)c1ccc([N+](=O)[O-])cc1	none
Cc1ccc(S(=O)(=O)/N=C2\C=C(Nc3cccc(C(=O)O)c3)C(=O)c3ccccc32)cc1	RecA intein inh 94.6 | GFP chromo cs 0.51
Cc1ccc(C2=NOC3(CC(=O)N(c4ccccc4)C3=O)C2)cc1 (configuration not stated)	none
CC(C)Cn1c(N)c(S(=O)(=O)c2cccs2)c2nc3ccccc3nc21	Mtb FBA inh 141.8, RecA intein inh 46.9 (no result: BH1578 lux ind, UGM FP inh, Rv3671c protease) | GFP chromo cs 28.8
COc1ccc(C(=O)OCc2ccccc2F)cc1S(=O)(=O)N1CCCC1	none (no result: RecA intein inh)
CC(C)C(=O)N1CCC1(C)C(=O)Nc1cccc(Oc2ccccc2)c1 (configuration not stated)	none (no result: UGM FP inh, Rv3671c protease, RecA intein inh)
C[C@@H]1CC=C[C@H]2[C@H]1C(=O)N(Cc1ccccc1)[C@H]2c1ccc(C(F)(F)F)cc1	RecA intein inh 37 | GFP chromo cs inactive
CC1CCCN(S(=O)(=O)c2cc(C(=O)NCCc3ccc(S(N)(=O)=O)cc3)ccc2Cl)C1 (configuration not stated)	none (no result: UGM FP inh, Rv3671c protease, RecA intein inh)
Cc1nc(Nc2ccc(O)cc2)c2c3c(sc2n1)CCCC3	RecA intein inh 30 | GFP chromo cs inactive
COc1ccc(S(=O)(=O)N2CCN(CC(=O)NC(Cc3ccccc3)C(C)=O)CC2)cc1 (configuration not stated)	none (no result: RecA intein inh)
COc1cccc(CN2CCN(Cc3cc(OC)c(OC)c(OC)c3)CC2)c1OC	none (no result: Rv3671c protease)
Cc1ccc2nc(-c3ccncc3)c(Nc3ccccc3)n2c1	none
O=C(CSc1nnc(Cc2ccccc2)o1)Nc1cccc(F)c1	RecA intein inh 43 | GFP chromo cs inactive
CC1(C)CC(=O)N(c2cccc(C(F)(F)F)c2)C(=O)C1	none
CC(=O)Oc1ccc2c(=O)oc(-c3ccccc3)nc2c1	none
O=C(C1=NN[C@@H]2C(=O)N(c3cccc(F)c3)C(=O)[C@H]12)c1cnccn1	none
COc1ccc(-n2nc(C(=O)NCC(=O)NCCC3=CCCCC3)c3ccccc3c2=O)cc1OC	none
COc1ccc(OC)c(C(=O)c2ccc(C(=O)Nc3ccc(NC(C)=O)cc3)cc2)c1	none
Nc1scc2c(C(=O)N/N=C/c3ccc(Cl)cc3)nn(-c3ccccc3)c(=O)c12	RecA intein inh 63 | GFP chromo cs 16
CC(C)(C)OC(=O)N1CC=C2C(C#N)=C(N)C(C#N)(C#N)C(c3cccs3)C2C1 (configuration not stated)	RecA intein inh 52.9 | GFP chromo cs 10.1
O=C(CN1C(=O)NC2(CCc3ccccc32)C1=O)NCCc1ccccc1 (configuration not stated)	none (no result: RecA intein inh)
N#CC(C#N)C(c1ccsc1)c1c(-c2ccccc2)[nH][nH]c1=O (configuration not stated)	RecA intein inh 86 | GFP chromo cs 7.6
CC(C)(C)C(=O)Nc1ccc(N=Nc2ccccc2)cc1	RecA intein inh 35 | GFP chromo cs 8.7
COc1cccc(C(c2c(C)[nH]n(-c3ccccc3)c2=O)c2c(C)[nH]n(-c3ccccc3)c2=O)c1O	RecA intein inh 66.5 | GFP chromo cs 1.48
Cc1ccccc1NC(=O)C(=Cc1ccc(C(=O)O)cc1)C(=O)Nc1ccccc1C	RecA intein inh 68.4 (no result: UGM FP inh, Rv3671c protease) | GFP chromo cs 16.3
COc1ccc(CNC(=O)c2c(C)oc3c2C(=O)c2ccccc2C3=O)cc1	RecA intein inh 58 | GFP chromo cs 23
Cn1c(=O)c([N+](=O)[O-])c(-n2ccnc2)c2ccccc21	RecA intein inh 65.7 | GFP chromo cs 18.6
Cc1ccc(C(=O)C2C(c3ccc(-c4ccccc4[N+](=O)[O-])o3)NC(=O)NC2(O)C(F)(F)F)cc1 (configuration not stated)	RecA intein inh 83 | GFP chromo cs 22

Screening results as filed in PubChem.
